From PubChem BioAssay
A number with no mark means an inactive call. Entries that show only a call come without a potency. For some assays here: Potency and affinity values are given separately. Calls of active or inactive are those of the source. Unless noted, how the calls were made is not given here.

Experiments:
[1] = antimalarial activity against Dd2 strain (AID 2302;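 active means growth inhibition above 50% at the single 2 µM test dose, taken to imply half-maximal potency below 2 µM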); conditions: P. falciparum Dd2 in RBCs, LDH growth readout, 72 h; at 2 µM; hits give high values
[2] = human hepatoma cell viability loss – ATP luminescence, cytotoxicity control for P. falciparum antimalarial project, primary screen (AID 2303;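 active means inhibition above 50%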); conditions: HepG2 viability, 24-48 h, at 10 µM, hits give high values
[3] = target: L-lactate dehydrogenase (Plasmodium falciparum (isolate CDC / Honduras)) (UniProt Q27743); assay: PfLDH activity inhibition – cell lysate, 3D7 strain, counter-screen for P. falciparum growth inhibition project (AID 2304); conditions: P. falciparum 3D7 crude extract, LDH APAD/NBT absorbance; at 2 µM; hits give high values
Chain of L-lactate dehydrogenase (Plasmodium falciparum (isolate CDC / Honduras)) (Q27743 whole entry, looked up): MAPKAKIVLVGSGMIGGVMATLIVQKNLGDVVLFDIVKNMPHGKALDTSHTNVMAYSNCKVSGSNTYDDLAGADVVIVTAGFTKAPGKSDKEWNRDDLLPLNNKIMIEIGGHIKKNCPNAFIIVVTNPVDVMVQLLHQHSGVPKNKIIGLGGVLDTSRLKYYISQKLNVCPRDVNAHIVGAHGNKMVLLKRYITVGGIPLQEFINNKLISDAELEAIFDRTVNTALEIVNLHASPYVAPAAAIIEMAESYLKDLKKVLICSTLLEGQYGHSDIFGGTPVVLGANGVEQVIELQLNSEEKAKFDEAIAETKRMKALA

[4] = inhibition of 3D7 malaria parasite growth – strain 3D7 (AID 2306); conditions: P. falciparum 3D7 erythrocytic growth, LDH absorbance, 72 h; at 2 µM; hits give high values
[5] = target: Calcium-dependent protein kinase 1 (Plasmodium falciparum (isolate 3D7)) (UniProt P62344); assay: PfCDPK1 kinase inhibitors, biochemical, TCAMS library (AID 1159585; cut-off not given, nearly all actives have IC50 up to about 0.98 µM;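 further: inhibitors leave more ATP so luminescence rises with inhibition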); conditions: recombinant PfCDPK1, Kinase-Glo ATP depletion luminescence
Chain of Calcium-dependent protein kinase 1 (Plasmodium falciparum (isolate 3D7)) (P62344 whole entry, looked up): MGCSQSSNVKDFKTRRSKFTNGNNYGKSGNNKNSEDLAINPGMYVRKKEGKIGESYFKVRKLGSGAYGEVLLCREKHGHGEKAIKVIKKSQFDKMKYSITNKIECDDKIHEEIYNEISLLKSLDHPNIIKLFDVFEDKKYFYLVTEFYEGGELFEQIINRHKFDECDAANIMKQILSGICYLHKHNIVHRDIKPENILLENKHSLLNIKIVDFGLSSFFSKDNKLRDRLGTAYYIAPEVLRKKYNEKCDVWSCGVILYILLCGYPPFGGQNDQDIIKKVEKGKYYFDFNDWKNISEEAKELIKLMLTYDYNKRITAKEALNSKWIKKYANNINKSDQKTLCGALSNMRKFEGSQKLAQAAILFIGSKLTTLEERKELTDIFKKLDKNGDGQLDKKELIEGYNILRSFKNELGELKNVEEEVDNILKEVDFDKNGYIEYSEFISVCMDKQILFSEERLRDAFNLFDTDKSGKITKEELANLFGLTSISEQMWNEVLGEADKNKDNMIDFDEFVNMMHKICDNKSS

[6] = target: Plasmodium falciparum protein kinase 6 (PK6, PF3D7_1337100) (UniProt Q8IDW1); assay: PfPK6 kinase inhibitors, biochemical, TCAMS library (AID 1159586); conditions: recombinant PfPK6, Kinase-Glo ATP depletion luminescence
Chain of Plasmodium falciparum protein kinase 6 (PK6, PF3D7_1337100) (Q8IDW1 1-305): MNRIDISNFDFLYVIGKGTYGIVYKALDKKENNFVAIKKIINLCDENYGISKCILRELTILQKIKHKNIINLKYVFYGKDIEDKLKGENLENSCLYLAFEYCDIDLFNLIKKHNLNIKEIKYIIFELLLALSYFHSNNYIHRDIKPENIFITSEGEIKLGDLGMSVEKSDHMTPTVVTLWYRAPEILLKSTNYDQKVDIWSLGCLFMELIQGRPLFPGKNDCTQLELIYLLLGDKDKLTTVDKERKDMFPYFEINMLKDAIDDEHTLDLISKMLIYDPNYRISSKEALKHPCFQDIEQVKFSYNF

[7] = target: Protein kinase 7 (PK7), Plasmodium falciparum 3D7 (PF3D7_0213400) (UniProt Q7YTF7); assay: inhibition of Plasmodium PK7 catalytic activity – biochemical, TCAMS antimalarial set, Kinase-Glo luminescence (AID 1159587); conditions: recombinant PfPK7, Kinase-Glo ATP depletion luminescence
Chain of Protein kinase 7 (PK7), Plasmodium falciparum 3D7 (PF3D7_0213400) (Q7YTF7 1-343): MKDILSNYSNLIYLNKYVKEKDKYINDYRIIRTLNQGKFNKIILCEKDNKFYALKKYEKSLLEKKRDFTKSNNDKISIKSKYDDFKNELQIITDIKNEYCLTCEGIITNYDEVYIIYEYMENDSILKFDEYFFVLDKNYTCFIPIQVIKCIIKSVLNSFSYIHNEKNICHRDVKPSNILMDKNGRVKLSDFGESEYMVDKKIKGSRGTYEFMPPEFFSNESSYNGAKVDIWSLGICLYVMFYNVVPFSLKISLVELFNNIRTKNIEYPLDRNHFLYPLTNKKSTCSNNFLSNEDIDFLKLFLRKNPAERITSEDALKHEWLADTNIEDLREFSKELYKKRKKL

[8] = target: Calcium-dependent protein kinase 4 (Plasmodium falciparum (isolate 3D7)) (UniProt Q8IBS5); assay: PfCDPK4 kinase inhibitors, biochemical, TCAMS library (AID 1159588; cut-off not given, nearly all actives have IC50 up to about 0.91 µM); conditions: recombinant PfCDPK4, Kinase-Glo ATP depletion luminescence
Chain of Calcium-dependent protein kinase 4 (Plasmodium falciparum (isolate 3D7)) (Q8IBS5 whole entry, looked up): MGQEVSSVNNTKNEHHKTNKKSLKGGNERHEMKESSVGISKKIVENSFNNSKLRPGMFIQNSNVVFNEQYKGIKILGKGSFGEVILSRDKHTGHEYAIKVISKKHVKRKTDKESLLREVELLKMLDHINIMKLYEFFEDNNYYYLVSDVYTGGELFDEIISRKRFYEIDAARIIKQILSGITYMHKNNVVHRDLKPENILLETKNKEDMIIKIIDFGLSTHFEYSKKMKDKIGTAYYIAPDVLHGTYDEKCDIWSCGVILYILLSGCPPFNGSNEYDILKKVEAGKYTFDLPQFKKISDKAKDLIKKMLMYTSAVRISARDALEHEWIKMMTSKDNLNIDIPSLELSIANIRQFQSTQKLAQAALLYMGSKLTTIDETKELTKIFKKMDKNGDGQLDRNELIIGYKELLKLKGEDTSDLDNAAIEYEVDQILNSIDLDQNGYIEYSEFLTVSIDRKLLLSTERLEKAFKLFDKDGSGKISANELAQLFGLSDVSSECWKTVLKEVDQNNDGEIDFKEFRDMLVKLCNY

Row | Compound | growth inhibition [1] | inhibition [2] | inhibition [3] [%] | growth inhibition [4] | outcome [5] | outcome [6] | outcome [7] | outcome [8]
1 | COc1ccc2c(NN=Cc3cccc(C)n3)cc(-c3ccccc3)nc2c1 | 25% | -7% | 3 | 97% (active) | inactive | inactive | inactive | inactive
2 | O=C(Nc1ccc(-c2nc3ccccc3[nH]2)cc1)c1ccc([N+](=O)[O-])s1 | 77% (active) | 83% (active) | -6 | 101% (active) | inactive | inactive | inactive | inactive
3 | COc1cc2nc(-c3ccccc3)nc(N3CCN(CC(=O)N4CCCC4)CC3)c2cc1OC | 70% (active) | 7% | -1 | 84% (active) | inactive | inactive | inactive | inactive
4 | C=CCOc1ccc2ccccc2c1CNCCCCCCNCc1c(OCC=C)ccc2ccccc12 | 98% (active) | 99% (active) | 3 | 100% (active) | inactive | inactive | inactive | inactive
5 | CN1CCN(CCCN(Cc2csc(-c3ccc(CNCc4ccccc4)cc3)n2)S(=O)(=O)c2cccc3cccnc23)CC1 | 32% | 5% | 1 | 89% (active) | inactive | inactive | inactive | inactive
6 | Clc1ccc(Cn2nc(Br)nc2Br)c(Cl)c1 | 96% (active) | 4% | 2 | 96% (active) | inactive | inactive | inactive | inactive
7 | Cc1cnc(Nc2ccccc2)nc1NCCC(=O)Nc1ccccc1 | 7% | 10% | 3 | 89% (active) | inactive | inactive | inactive | inactive
8 | CC(=O)Nc1cccc(NC(=O)CSc2ccc(-c3nc4ccccc4[nH]3)cn2)c1 | 73% (active) | 22% | -4 | 97% (active) | inactive | inactive | inactive | inactive
9 | O=C(C=Cc1cccs1)Nc1ccc(-c2nc3ccccc3[nH]2)cc1 | 3% | -4% | 4 | 83% (active) | inactive | inactive | inactive | inactive
10 | Nc1ncc(-c2cccc(OCc3ccccc3)c2)cc1-c1nnc2ccc(Cl)nn12 | 7% | -7% | -5 | 94% (active) | inactive | inactive | inactive | inactive
11 | NC(=NCCc1ccc(Cl)c(Cl)c1)c1ccc2ccccc2c1 | 29% | 60% (active) | -3 | 100% (active) | inactive | inactive | inactive | inactive
12 | CC(=O)Nc1ccc(C(=O)Nc2cccc(-c3ccc(-c4nc5ccc(C(F)(F)F)cc5[nH]4)s3)c2)cn1 | 98% (active) | 42% | 3 | 100% (active) | inactive | inactive | inactive | inactive
13 | CCc1ccc(-c2nc3cc(NC(=O)c4cc([N+](=O)[O-])cc([N+](=O)[O-])c4)ccc3o2)cc1 | 12% | 12% | 2 | 93% (active) | inactive | inactive | inactive | inactive
14 | Cc1cc(NC2CCN(CC3CCCCC3)C2)nc(Nc2ccc(Cl)cc2)n1 (stereo not given) | 83% (active) | 26% | -2 | 98% (active) | inactive | inactive | inactive | inactive
15 | CC(C)CC(=O)Nc1cc(=O)[nH]c2nc(-c3ccccc3)nn12 | 85% (active) | -6% | -6 | 89% (active) | inactive | inactive | inactive | inactive
16 | O=S(=O)(NCCN1CCCC1)c1cccc(-c2ccc(CNCc3ccsc3)cc2)c1 | 31% | 33% | 6 | 101% (active) | inactive | inactive | inactive | inactive
17 | Cc1cc(CNCCCCCCNCc2ccc(Cl)cc2)ccc1O | 0% | 23% | -2 | 96% (active) | inactive | inactive | inactive | inactive
18 | CC(C)Nc1nc(NC2CCCCC2)nc(N2CCCCCCC2)n1 | 96% (active) | 13% | 2 | 86% (active) | inactive | inactive | inactive | inactive
19 | CC(C)(C)c1ccc(NC(=O)c2ccc(CN3CCCN(Cc4ccsc4)CC3)cc2)cc1 | -1% | 50% (active) | -7 | 96% (active) | inactive | inactive | inactive | inactive
20 | CCCNCc1ccc(-c2ccc(CN(CCOC)C(=O)Cc3cccnc3)cc2)nc1 | 13% | 10% | -1 | 92% (active) | inactive | inactive | inactive | inactive

Row | Compound | growth inhibition [1] | inhibition [2] | inhibition [3] [%] | growth inhibition [4] | outcome [5] | outcome [6] | outcome [7] | outcome [8]
21 | CCN(CC)CCN(Cc1ccc(-c2ccc(C(F)(F)F)cc2)cc1)C(=O)Cn1c(CCc2cccc(F)c2F)nc(=O)c2sccc21 | 70% (active) | 70% (active) | 6 | 96% (active) | inactive | inactive | inactive | inactive
22 | Cc1[nH]c2ccccc2c(=O)c1-c1ccc(Cl)cc1 | 91% (active) | -1% | 2 | 93% (active) | inactive | inactive | inactive | inactive
23 | N=C(N)c1ccc(OCc2cccc(COc3ccc(C(=N)N)cc3I)c2)c(I)c1 | 100% (active) | 7% | 2 | 102% (active) | inactive | inactive | inactive | inactive
24 | Cc1cc(=O)[nH]c(/N=C(/N)NOCCCc2ccccc2)n1 | 4% | -4% | 3 | 100% (active) | inactive | inactive | inactive | inactive
25 | Cc1cccc2[nH]c(-c3ccc(-c4cccc(C(=O)NCCc5cn(C)cn5)c4)s3)nc12 | 17% | 27% | -7 | 92% (active) | inactive | inactive | inactive | inactive
26 | COc1ccc(-c2ccc(NC(=O)c3cccc(C#N)c3)cc2)cc1CN(C)C | 10% | 11% | 0 | 103% (active) | inactive | inactive | inactive | inactive
27 | COc1ccc(C=NNc2ccnc3cc(F)c(C)cc23)c2ccccc12 | 85% (active) | -6% | 3 | 101% (active) | inactive | inactive | inactive | inactive
28 | COc1ccc2nc(C)cc(NN=Cc3ccc(F)cc3)c2c1 | 99% (active) | 5% | -8 | 100% (active) | inactive | inactive | inactive | inactive
29 | CCN(CC(C)O)C(=O)c1ccc(-c2cccc(-c3nc4c(C)cccc4[nH]3)c2)cc1 (stereo not given) | 32% | 28% | -2 | 100% (active) | inactive | inactive | inactive | inactive
30 | O=C1CCCN1CCCNCc1ccc(-c2ccc(-c3nc4ccc(F)cc4[nH]3)s2)cc1 | 91% (active) | 19% | 0 | 100% (active) | inactive | inactive | inactive | inactive
31 | COc1cccc(-c2cnc(N)c(-c3nc4cc(Cl)c(F)cc4[nH]3)c2)c1 | 26% | 37% | 6 | 100% (active) | inactive | inactive | inactive | inactive
32 | CN(C)C(=O)c1ccc(CN(Cc2ccc(OC(C)(C)C)cc2)Cc2ccc3c(c2)OCCO3)cc1 | 96% (active) | -5% | 1 | 95% (active) | inactive | inactive | inactive | inactive
33 | O=C(NC1CC1)c1cnc(N2CCC(Oc3ccc(Cl)cc3)CC2)c(Cl)c1 | 75% (active) | 12% | -5 | 86% (active) | inactive | inactive | inactive | inactive
34 | c1ccc(-c2cc(NCCNc3cc(-c4ccccc4)nc4ccccc34)c3ccccc3n2)cc1 | 11% | -2% | 0 | 99% (active) | inactive | inactive | inactive | inactive
35 | CNc1ccc(CNCc2ccc(-c3ccc(-c4nc5ccc(F)cc5[nH]4)cc3)cc2)cc1 | 95% (active) | 38% | -5 | 101% (active) | inactive | inactive | inactive | inactive
36 | Cc1noc(C)c1-c1cccc(CNCc2cccc(-c3ccc(-c4nc5ccccc5[nH]4)cc3)c2)c1 | 76% (active) | 27% | -2 | 100% (active) | inactive | inactive | inactive | inactive
37 | COc1cc(F)c2ncc(Cl)c(C(O)CN3CCC(NC(=O)c4ccc5c(n4)NC(=O)CO5)CC3)c2c1 (stereo not given) | 100% (active) | 22% | -1 | 102% (active) | inactive | inactive | inactive | inactive
38 | CCOc1ccc2nc(C)cc(NN=Cc3cccnc3)c2c1 | 100% (active) | 18% | 1 | 102% (active) | inactive | inactive | inactive | inactive
39 | COc1cc(NCCCCCNc2cc(Cl)nc3ccccc23)nc2ccccc12 | 54% (active) | 17% | -3 | 103% (active) | inactive | inactive | inactive | inactive
40 | Cc1cc(N2CCOCC2)nc(Nc2ccc(NC(=O)Nc3ccc(F)cc3)cc2)n1 | 34% | 35% | -2 | 101% (active) | inactive | inactive | inactive | inactive
